ATXN2 expr inh: ATXN2 expression inhibition | Potency, µM (doses to about 57 µM), for the others: top-dose activity change, negative = inhibition, hits mostly inhibitors | HEK-293 ATXN2-luciferase reporter, luminescence, 24 h | 360,000 tested, 0.72% active | AID 1745845; further: potency means the concentration at half of the fitted maximal effect; on the % scale 0 is the no-effect control and ±100 the full control effect; nearly all actives have a fitted effect of over 55% in size
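ATXN2-luciferase reporter cells (luciferase flanked by upstream and downstream ATXN2 gene portions) were treated 24 h at 37 °C with compounds at up to 57 uM. SteadyGlo luminescence gave expression; GF-AFC fluorescence gave viability.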
HepG2 viability: kills HepG2 cells in TGF-b inhibitor counter-screen; HepG2 CAGA-GFP viability, ATP luminescence, 18 h; Potency, µM (doses to about 46.1 µM), for inactives: top-dose activity change, negative = cytotoxicity, most hits filed as cytotoxic; 410,000 tested, 0.76% active; AID 588856; further: potency means the concentration at half of the fitted maximal effect
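HepG2 CAGA-GFP cells (1000/well, DMEM with 1% FBS) received compound, then TGF-beta at 500 pg/mL final, and were incubated 18 hours at 37 degrees C. Viability was read by CellTiter-Glo luminescence. Media-only wells were set as complete cell-killing and DMSO as no toxicity.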
D3 antag: D3 dopamine receptor (human) antagonism; P35462; D3R cells, DiscoveRx beta-arrestin luminescence, antagonist mode; stronger effect = lower value; max response, negative = inhibition, %; 360,000 tested, 2.5% active; AID 652054; in the data active means max response below about -50%; inconclusive means no clear call, values can overlap the other calls; further: on the % scale 0 is the no-effect control and ±100 the full control effect
Target sequence (P35462 whole entry, looked up): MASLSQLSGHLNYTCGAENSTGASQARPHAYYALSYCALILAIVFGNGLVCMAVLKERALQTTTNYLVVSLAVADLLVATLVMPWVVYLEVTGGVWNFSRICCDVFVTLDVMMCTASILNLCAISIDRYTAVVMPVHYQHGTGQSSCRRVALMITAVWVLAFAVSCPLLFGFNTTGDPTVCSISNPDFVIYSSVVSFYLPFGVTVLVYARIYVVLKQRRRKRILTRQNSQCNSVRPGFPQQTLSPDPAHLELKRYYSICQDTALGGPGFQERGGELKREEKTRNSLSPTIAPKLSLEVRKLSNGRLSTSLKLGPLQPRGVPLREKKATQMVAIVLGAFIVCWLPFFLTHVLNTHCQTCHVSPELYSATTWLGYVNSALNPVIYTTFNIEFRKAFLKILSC
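Cells plated overnight at 1500 cells/well, then exposed to library compounds with dopamine controls for 90 minutes at 37 degrees C. DiscoveRx reagent added for 30–60 minutes at room temperature; luminescence read, quantitative HTS format.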
D3 ag: D3 dopamine receptor (human) agonism. P35462. D3R DiscoveRx beta-arrestin cells, luminescence, 90 min. max activation, %. 410,000 tested, 0.58% active; in the data active means max activation above about 30%; further: 0% is about no effect
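Cells at 1500/well, incubated overnight, then treated with pinned compounds (dopamine as control) for 90 min at 37 degrees C. DiscoveRx reagent added for 30 - 60 minutes at room temperature; luminescence read.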
ATXN viability: viability counter-screen for ATXN expression inhibitors; S2 cells (HEK-293 line with an ATXN2-luciferase reporter) viability, CellTiter-Fluor protease fluorescence, 24 h; Potency, µM (top dose mostly 56.7 µM), most hits filed as cytotoxic; 400,000 tested, 0.49% active; AID 651635; further: potency means the concentration at half of the fitted maximal effect; nearly all actives have a fitted effect of over 40% in size
TGFb SMAD3 inh: TGF-b pathway inhibition. 410,000 tested, 1.2% active. HepG2 CAGA-GFP TGF-b/SMAD3 reporter, GFP fluorescence, 18 h; TGF-beta stimulated, 500 pg/mL final. AID 588855. Potency, µM (titrated, usually from 46.1 µM), for the others: top-dose activity, negative = inhibition, usual class: inhibitors; further: potency means the concentration at half of the fitted maximal effect; on the % scale 0 is the no-effect control and ±100 the full control effect; nearly all actives have a fitted effect of over 65% in size
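Inhibition of TGF-beta-driven CAGA-GFP reporter expression in HEPG2 cells is measured by cellular GFP fluorescence after 18 h stimulation with 500 pg/mL recombinant TGF-beta in 1% FBS medium at 37 degrees C.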
* marks the source's active call; other numbers are inactive results; i = inactive; ? = inconclusive; · = no result given; ! = a repeat was not active; [ ] = dose if it differs, or a comment. A selection: hits, their analogues and other compounds. The true share with any hit is near 4.8%. Unless noted, the call rests on the fitted dose curve; in most records, active means well fitted curve in the direction sought with a large enough effect; inconclusive means small, poorly fitted or top-dose-only effect, or another doubt; inactive means no such curve, though single readings can be large; an effect the other way counts as inactive or inconclusive.

SMILES	ATXN2 expr inh	HepG2 viability	D3 antag	D3 ag	ATXN viability	TGFb SMAD3 inh
COc1ccc(Br)cc1/C=N/NC(=O)c1cc(OC)c(OC)c(OC)c1	9%	-4%	32	2	i	10%
COc1ccc(C2CC(O)(c3ccccc3)Oc3cc(OC)c(OC)c(OC)c32)cc1 (configuration not stated)	-14%	-36%	9	6	?	?
O=C(NCc1cccs1)C(=O)NCC(c1ccco1)N1CCN(c2ccccc2F)CC1 (configuration not stated)	-13%	-1%	22	73*	i	-12%
CN1C2CCC1/C(=C\c1ccc(F)cc1)C(=O)/C2=C/c1ccc(F)cc1	-21%	-56%	?	0	i	-8%
CC1(C(=O)NS(=O)(=O)c2cccc(F)c2)CCN1C(=O)CC1CCCCC1 (configuration not stated)	6%	-34%	14	30*	i	8%
CSc1ccc(NC(=O)NCCN2CCc3ccccc3C2)cc1	52%	-24%	-61*	-30	i	7%
CCOC1=C2CN(S(=O)(=O)c3ccc(C)cc3)[C@H](c3cccc4ccccc34)C[C@H]2C(C#N)(C#N)C(C#N)(C#N)C1	14µM*	-43%	-22	-1	·	?
Cc1ccc(S(=O)(=O)/N=C2\C=C(NS(=O)(=O)c3ccccc3)C(=O)c3ccccc32)cc1	-31%	-40%	-28	-6	20µM*	?
Cc1ccc2c(c1)-c1c(cnn1CC(=O)N1CCN(c3cccc(C(F)(F)F)c3)CC1)CO2	-20%	-4%	·	20	i	3%
CSc1cccc(CN2CCN(Cc3ccc(F)c(F)c3)C(CCO)C2)c1 (configuration not stated)	-26%	-125%	-63*	-11	i	-25%
Cc1nc2c(C(=O)NCCc3ccc(Cl)cc3)c[nH]n2c(=O)c1Cc1ccc(Cl)cc1	·	11µM*	·	-18	·	?
CCNC(=O)[C@@H]1CCCN1C(=O)[C@H](CCCN=C(N)N)NC(=O)[C@H](CC(C)C)NC(=O)CNC(=O)[C@H](Cc1ccc(O)cc1)NC(=O)[C@H](CO)NC(=O)[C@H](Cc1c[nH]c2ccccc12)NC(=O)[C@H](Cc1cnc[nH]1)NC(=O)[C@@H]1CCC(=O)N1	11%	·	·	·	i	·
CCN(CC)c1ccc2cc(C=O)c(=O)oc2c1	-4%	-43%	-55*	-5	·	?
Cc1occc1C(=O)N1CCN(c2ccc(Cl)cc2)CC1	-6%	-1%	18	6	i	13%
Cc1ccc(C)c(-n2sc3ccc(F)cc3c2=O)c1	?	-53%	-81*	-1	?	10µM*
COc1ccc(OC)c(C(=O)N(Cc2cc3cccc(C)c3nc2N2CCC(O)CC2)C2CC2)c1	·	·	·	·	i	·
CO[C@H]1C=CO[C@@]2(C)Oc3c(C)c(O)c4c(O)c(cc(O)c4c3C2=O)NC(=O)/C(C)=C\C=C/[C@H](C)[C@H](O)[C@@H](C)[C@@H](O)[C@@H](C)[C@H](OC(C)=O)[C@@H]1C	·	·	·	-6	·	·
COc1cc(C#Cc2c(C=O)n(C)c3ccccc23)cc(OC)c1	-18%	-9%	81	50*	i	7%
CNCCOc1ccc(Cl)c(Cl)c1	?	-12%	-62*	13	i	-8%
Cc1cc(C)c(S(=O)(=O)NCC(c2cccs2)S(=O)(=O)c2ccccc2)c(C)c1 (configuration not stated)	·	6.3µM*	·	-14	·	5.6µM*
Cc1ccccc1C1(CC(=O)N2CCCCC2c2cccnc2)CC(=O)N(C2CCCC2)C1=O (configuration not stated)	·	·	·	·	i	·
C/C(=N\NS(=O)(=O)c1ccc(C)c([N+](=O)[O-])c1)c1cc2ccccc2o1	·	-25%	-70*	-8	·	?
Cc1occc(=O)c1OC(=O)Nc1ccc(Cl)c(Cl)c1	-5%	-66%	-4	4	?	10µM*
CCCc1nc2c(C)cc(Br)cn2c1Cc1ccccc1C(F)(F)F	?	10µM*	0	-6	?	?
COc1ccc2nc3sc(C(=O)N4CCN(c5ccccc5)CC4)cc3cc2c1	-3%	0%	·	0	i	-19%
SMILES	ATXN2 expr inh	HepG2 viability	D3 antag	D3 ag	ATXN viability	TGFb SMAD3 inh
Cc1c(Cl)cccc1NC(=O)CCN1CCN(C)CC1	-5%	4%	-3	-9	i	12%
CCc1ccc(/C=C2/SC(=S)N(CCC(=O)NCCCN3CCOCC3)C2=O)cc1	73%	-31%	13	9	?	-22%
CC(C)Oc1cccc(NC(=O)C2(C)CCCN(C)C2)c1 (configuration not stated)	4%	-3%	-2	6	i	-2%
CCOC1=C2CN(S(=O)(=O)c3ccc(C)cc3)[C@@H](c3cccc4ccccc34)C[C@H]2[C@H]2C(=O)N(c3ccccc3)C(=O)[C@H]2C1	10%	2%	0	5	i	-2%
O=C1NC(Cc2ccc(O)cc2)c2nc3ccc(F)cc3c(=O)n2-c2cc3ccccc3cc21 (configuration not stated)	?	-28%	5	5	14µM*	?
CCc1ccccc1Nc1nc2ccccc2c2nncn12	1%	-4%	·	5	i	20%
Cc1ccccc1-c1nnc(CN2CCN(c3cccc(C)c3C)CC2)o1	1%	-16%	·	2	i	?
COc1ccc(C(=O)CN2CCN(CCN3C(=O)c4cccc5cccc(c45)C3=O)CC2)cc1	-37%	-19%	-6	-4	i	?
CCC1Nc2ncnc(N3CCCCC3)c2N(Cc2ccc(OC)cc2)C1=O (configuration not stated)	1%	-8%	-64*!	-27	i	?
CC(C)CCn1c(/C=C/c2ccccc2)nc2ccccc21	-9%	10µM*	·	-9	?	?
O=[N+]([O-])c1ccc(Nc2ccccc2)c2nonc12	·	-33%	-24	-7	·	?
CC(C)c1nnc(NC(=O)c2nc(S(=O)(=O)Cc3ccccc3)ncc2Cl)s1	?	i	-64*	-24	?	?
Cc1ccc(C(=O)NCC#N)cc1	·	6%	0	3	i	-3%
COc1cccc(-c2ccnc(-n3ncc(C(=O)NCc4cccnc4)c3C3CC3)n2)c1	·	·	·	·	i	·
CN(C)CCNC(=O)c1cccc(-c2cc(NC=O)c3ncc(-c4cccc(C(F)(F)F)c4)n3c2)c1	22µM*	20µM*	-52*	-23	28µM*	?
Cc1cccc(NC(=S)N2CCN(Cc3ccccc3)CC2)c1C	-14%	-2%	-7	-3	?	-1%
Cc1cccc(NC(=S)N/N=C/c2ccc([N+](=O)[O-])s2)c1	20µM*	6.3µM*	-97*	-6	·	7.1µM*

Source: PubChem BioAssay (National Center for Advancing Translational Sciences (NCATS))
